Bioassay records as filed in PubChem.
Sampled rows, rich in hits. Any-hit rate of the full collection: about 11%.
Sfp inh: blocks B. subtilis Sfp PPTase activity; Q9F4F7; Biochemical Sfp PPTase activity, qHTS; Potency, µM, without a hit: largest response in the series, negative = inhibition, most hits filed as inhibitors; actives 3.5% (n = 310,000); AID 1490;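 further: the enzyme is Sfp with the accession as filed and its product quenches rhodamine fluorescence; potency means the concentration at half of the fitted maximal effect; 0% = enzyme reaction without inhibitor and -100% = no enzyme wells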
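Sfp 15 nM + cpd, 15 min RT; start w/ rhodamine-CoA 5 uM, BHQ-2-YbbR 12.5 uM (final); 50 mM Hepes pH 7.6, 10 mM MgCl2, 0.01% NP-40, 0.01% BSA; read 525/598 nm at 0 and 30 min.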
FBPA coupling cs: counter-screen for Giardia aldolase inhibitors: coupling enzyme system. activity change, negative = inhibition, % at 58.2 µM, hits read low. actives 0.67% (n = 290,000). coupling enzyme system counterscreen, AmpLite Red fluorescence; in the data active means activity change below about -30%
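First, compound is pin-transferred into glyceraldehyde-3-phosphate coupling-enzyme reagent at 57.5 uM final and held 10 min at RT. Next, substrate, coupling system and AmpLite Red are added. After 20 min RT, fluorescence (525/598 nm) is read.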
Tau fluor counter: counter-screen for tau fibril formation inhibitors; AID 1463; actives 0.93% (n = 280,000); tau K18 P301L Alexa594 fluorescence, heparin fibrillization; Potency, µM (doses to about 57.7 µM), without a hit: at the highest dose activity change, negative = decrease; further: potency means the concentration at half of the fitted maximal effect; nearly all actives have a fitted effect of over 55% in size
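Human K18 P301L tau (15 uM unlabeled plus 0.24 uM Alexa 594-labeled, final) in 100 mM sodium acetate pH 7 was mixed with compound and 20 uM heparin and incubated 6 hr at 37 C.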
Tau FP inhib: inhibitors of human tau fibril formation | P10636 | K18 P301L tau heparin fibrillization, Alexa594 FP, 6 h | Potency, µM (series often up to 57.7 µM), without a hit: at the highest dose activity, negative = inhibition, hits mostly inhibitors | actives 0.39% (n = 280,000); further: potency means the concentration at half of the fitted maximal effect; nearly all actives have a fitted effect of over 55% in size
Target sequence (P10636 561-689 P618L limits assumed): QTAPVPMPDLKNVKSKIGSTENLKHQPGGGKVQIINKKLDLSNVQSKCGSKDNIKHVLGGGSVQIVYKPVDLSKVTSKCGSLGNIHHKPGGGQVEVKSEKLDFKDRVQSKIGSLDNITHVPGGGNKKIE
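Human K18 P301L fragment (15 uM unlabeled plus 0.24 uM Alexa 594-labeled) in 100 mM sodium acetate pH 7 with compound, aggregation induced by 20 uM heparin for 6 hr at 37 C. ThT (30 uM) added for 1 hr, then Alexa 594 FP read.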
Tau fibril ThT: blocks human tau fibril formation measured by thioflavin T. P10636. recombinant tau K18 P301L (four-repeat tau fragment), heparin-induced fibrillization, ThT fluorescence. Potency, µM (doses to about 57.4 µM), inactives show at the top dose activity, negative = inhibition, usual class: inhibitors. actives 2.1% (n = 270,000); further: potency means the concentration at half of the fitted maximal effect; nearly all actives have a fitted effect of over 55% in size
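Heparin-induced (20 uM) aggregation of recombinant human K18 P301L tau, 15 uM unlabeled with 0.24 uM labeled, pH 7 acetate buffer, 6 hr at 37 C with compound. Fibrils quantified by 30 uM ThT fluorescence after 1 hr ambient incubation.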
G9a block: inhibitors of human histone lysine methyltransferase G9a; G9a H3K9 monomethylation, AlphaScreen, 2 h; Potency, µM (highest dose often 102 µM), for the others: at the highest dose activity, negative = inhibition, usual class: inhibitors; Q96KQ7; AID 504332; actives 8.8% (n = 350,000); further: potency means the concentration at half of the fitted maximal effect; nearly all actives have a fitted effect of over 75% in size
Target sequence (Q96KQ7 913-1193 limits assumed): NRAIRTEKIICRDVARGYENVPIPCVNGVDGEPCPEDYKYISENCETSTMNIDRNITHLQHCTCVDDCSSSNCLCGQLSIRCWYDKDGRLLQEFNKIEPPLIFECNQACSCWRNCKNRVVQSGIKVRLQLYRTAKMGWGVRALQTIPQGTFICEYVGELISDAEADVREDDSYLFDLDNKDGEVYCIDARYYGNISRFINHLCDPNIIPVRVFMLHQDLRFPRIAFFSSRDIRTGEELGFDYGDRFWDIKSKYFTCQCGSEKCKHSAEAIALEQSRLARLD
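Using a bead-based AlphaScreen, monomethylated H3K9 product from 2 h room-temperature reactions (G9a 20 nM, peptide 500 nM, SAM 20 uM) was detected with 0.5 ug/mL rabbit anti-H3K9me1 antibody.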
* hit, by the source's call; ? = inconclusive; nt = no result shown; ! = not active in a repeat; [ ] = remark or other dose. Unless noted, the call rests on the fitted dose curve; in most records, active means well fitted curve in the direction sought with a large enough effect; inconclusive means small, poorly fitted or top-dose-only effect, or another doubt; inactive means no such curve, though single readings can be large; an effect the other way counts as inactive or inconclusive. Unless noted, on the % scale 0 is the no-effect control and ±100 the full control effect.

SMILES	Sfp inh	FBPA coupling cs	Tau fluor counter	Tau FP inhib	Tau fibril ThT	G9a block
CCN(CC)CCNC(=O)c1cc(-c2ccco2)nc2ccccc12	-10%	0	1%	-8%	-3%	32µM*
CCNC(=O)CC1C(=O)N(c2cccc(C)c2)C(=O)N1CCC(C)C (centres undefined)	2%	1	nt	nt	nt	14%
COC(=O)C1=C(C)N(Cc2ccc(C)cc2)C(=O)/C1=C\c1ccc(O)c(OC)c1	50µM*	-12	?	?	14µM*	19%[2.33 µM]
Cc1cccc(NC(=O)CNC(=O)c2cccc(-n3cccc3)c2)c1C	nt	nt	nt	nt	nt	35µM*
COCCN1Cc2cccc(C(=O)N3CCN(c4cc(C)ccc4C)CC3)c2C1=O	-17%	1	-3%	1%	-18%	45µM*
COc1ccc(-c2nnc(SCC(=O)Nc3ccccc3)n2C)cc1	-1%	-1	-1%	4%	-2%	-18%
N#Cc1cccc(NC(=O)C2CCN(S(=O)(=O)c3ccc4[nH]c(=O)ccc4c3)CC2)c1	nt	nt	-7%	1%	7%	-3%[59 µM]
CC(=O)c1ccc(NC(=S)NCC(c2ccco2)N2CCCC2)cc1 (centres undefined)	9%	2	-12%	-4%	-13%	50µM*
CCc1ccc(NCc2cc3cc4c(cc3n(CC(=O)Nc3cccc(OC)c3)c2=O)OCO4)cc1	nt	nt	?	?	2%	?
CCCCNC(=O)CCCCn1c(=S)[nH]c2c([nH]c3ccc(OC)cc32)c1=O	6%	-1	-3%	-6%	2%	-8%
COc1cc(O)oc1C=Nc1ccc(Oc2ccccc2)cc1	-14%	-7	-21%	14%	?	45µM*
O=C(CC1C(=O)NCCN1Cc1cccc(Oc2ccccc2)c1)NCCc1ccccn1 (centres undefined)	3%	-10	-8%	-2%	-23%	22µM*
CSc1ncccc1C(=O)OCC(=O)NC1CCC(C)CC1 (centres undefined)	nt	nt	nt	nt	nt	-12%[12.7 µM]
Cc1cc(NC(=O)COC(=O)C2CC(=O)N(c3cccc(Cl)c3)C2)no1 (centres undefined)	1%	-1	nt	nt	nt	1%
CN1C(C(=O)Nc2ccccn2)=C(O)c2ccccc2S1(=O)=O	?	-7	-11%	-8%	-13%	7.1µM*!
CC[N+]1=CN(c2ccccc2)C(C)=CC1(C)C	-12%	-2	3%	12%	-1%	1.8µM*
COc1ccc(CNC(=O)Cn2c(=O)n3nc(-c4cccc(F)c4)nc3c3ccccc32)cc1OC	nt	nt	-9%	-15%	-2%	-19%[59 µM]
CC(=O)C1=C(O)C(=O)N(c2ccccn2)C1c1ccc(Cl)cc1 (centres undefined)	13%	3	nt	nt	nt	-14%
O=C1c2ccccc2CCC1CNCCc1ccc(O)cc1 (centres undefined)	56µM*	nt	6%	10%	-16%	7.9µM*
O=c1c(N2CCc3ccccc3C2)csc2ccc(F)cc12	nt	nt	-22%	3%	?	?
CCN(CC)CCCNCC(=O)Nc1ccc2c(c1)CCC2	89µM*	-2	2%	5%	-2%	35µM*
COc1ccc(CCNC(=O)Cn2c(=O)n(-c3ccc(OC)c(OC)c3)c(=O)c3ccccc32)cc1OC	nt	nt	-5%	3%	-7%	0%[59 µM]
CCn1c(=O)n(CC)c2cc(N3CCCC3)c(NC(=O)Nc3cc(C)cc(C)c3)cc21	nt	nt	-15%	9%	?	3%[59 µM]
COc1ccc(OCC(=O)Nc2ccc(S(=O)(=O)N3CCN(C)CC3)cc2)cc1	-1%	2	-13%	-2%	-7%	-32%
S=C(NCc1ccco1)Nc1ccc(Oc2ccccc2)cc1	20µM*	2	?	1%	?	nt
COC(=O)c1ccc(N=NNc2ccccc2)cc1	?	-5	-14%	10%	?	8.9µM*
CC(NC(=O)c1ccco1)C1COc2ccccc2O1 (centres undefined)	5%	-6	-6%	-5%	-10%	25µM*
CC(=O)Nc1ccc(Nc2ncc([N+](=O)[O-])c(Nc3ccc(NC(C)=O)cc3)n2)cc1	-5%	-4	-30%	-7%	8.9µM*	34%[12.7 µM]
COc1ccc(C/C(C)=N/NC(=S)Nc2ccccc2)cc1	?	1	-1%	-4%	?	?
